Assay outcomes (PubChem)
CtBP-E1A blk = blocks the CtBP interaction with E1A; AlphaScreen GST-E1A/His-CtBP binding, 1536-well; hits give low values; hit rate 0.49% among 340,000; activity change, % (concentration not given with the values); in the data active = activity change below about -65%; inconclusive = mostly about -30% to -63%; note: % is set by controls: 0 for no effect and ±100 for the full control effect
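Steps: dispense buffer (Tris pH 8.0, NaCl 300 mM, TCEP 1 mM, BSA, Tween 20); add 5X protein mix (GST-E1A, His-CtBP, 125 nM each); pin 23 nL compound; 2 h at 37 °C, dark; add 5X beads (50 ug/mL); 1 h; read.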
JMJD2A Tudor = inhibitors of human JMJD2A Tudor domain; Potency, µM (doses to about 114 µM), without a hit: at the top dose activity change, negative = inhibition, most hits filed as inhibitors; hit rate 4.4% among 390,000; O75164; AlphaScreen JMJD2A-Tudor / H3K4me3 peptide binding; note: potency is the fitted concentration of half-maximal effect; % is set by controls: 0 for no effect and ±100 for the full control effect; nearly all actives have a fitted effect of over 50% in size
HP1b chromo inh = HP1-beta chromodomain-methylated histone interaction inhibition | P83916 | AlphaScreen HP1-beta / biotin-H3K9me3 peptide binding | hit rate 0.56% among 390,000 | Potency, µM (doses to about 114 µM), without a hit: at the highest dose activity change, negative = inhibition, most hits filed as inhibitors | AID 540317; note: potency is the fitted concentration of half-maximal effect; nearly all actives have a fitted effect of over 70% in size
Target sequence (P83916 whole entry, looked up): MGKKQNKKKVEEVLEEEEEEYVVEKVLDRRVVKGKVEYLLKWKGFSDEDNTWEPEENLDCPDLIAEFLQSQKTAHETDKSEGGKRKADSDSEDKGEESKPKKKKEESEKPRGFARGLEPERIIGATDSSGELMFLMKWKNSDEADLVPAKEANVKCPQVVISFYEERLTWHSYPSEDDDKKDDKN
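HP1-beta protein (50 nM final) preincubated 30 min at room temperature with biotinylated H3(1-18)K9me3 peptide (50 nM) in PBS pH 7.4, 0.01% Tween-20, then compound added for 30 min. AlphaScreen streptavidin donor/nickel chelate acceptor beads (10 ug/mL final), 30 min dark, luminescence read.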
BAZ2B inh = blocks human BAZ2B | Q9UIF8 | AlphaScreen BAZ2B-H3K14Ac peptide displacement | Potency, µM (highest dose often 114 µM), without a hit: at the highest dose activity change, negative = inhibition, most hits filed as inhibitors | hit rate 4.4% among 360,000 | AID 504333; note: potency is the fitted concentration of half-maximal effect; % is set by controls: 0 for no effect and ±100 for the full control effect; nearly all actives have a fitted effect of over 60% in size
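Multi-concentration screen (max 110 uM) measuring displacement of acetylated histone H3 peptide from BAZ2B by AlphaScreen, using 50 nM protein, 50 nM peptide and 10 ug/mL streptavidin donor plus Ni-chelate acceptor beads.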
Six1-Eya2 inh = inhibitors of human Six1/Eya2 interaction; activity change, % (concentration not given with the values); Q15475+O00167; AlphaScreen GST-Six1/His-Eya2 binding, biochemical; hits give low values; AID 651725; hit rate 0.56% among 360,000; in the data active = activity change below about -65%; inconclusive = mostly about -30% to -63%; note: % is set by controls: 0 for no effect and ±100 for the full control effect
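Six1/Eya2 binding was read as AlphaScreen signal after compounds were pinned into GST-Six1 plus His-tagged Eya2 (5X stock 250/500 nM) in pH 8.0 Tris/NaCl/TCEP buffer, beads added, then incubated 1 h, 37 C, dark.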
G9a block = blocks human histone lysine methyltransferase G9a. Q96KQ7. G9a H3K9 monomethylation, AlphaScreen, 2 h. Potency, µM (doses to about 102 µM), inactives show top-dose activity, negative = inhibition, hits mostly inhibitors. hit rate 8.8% among 350,000; note: potency is the fitted concentration of half-maximal effect; % is set by controls: 0 for no effect and ±100 for the full control effect; nearly all actives have a fitted effect of over 75% in size
Target sequence (Q96KQ7 913-1193 limits assumed): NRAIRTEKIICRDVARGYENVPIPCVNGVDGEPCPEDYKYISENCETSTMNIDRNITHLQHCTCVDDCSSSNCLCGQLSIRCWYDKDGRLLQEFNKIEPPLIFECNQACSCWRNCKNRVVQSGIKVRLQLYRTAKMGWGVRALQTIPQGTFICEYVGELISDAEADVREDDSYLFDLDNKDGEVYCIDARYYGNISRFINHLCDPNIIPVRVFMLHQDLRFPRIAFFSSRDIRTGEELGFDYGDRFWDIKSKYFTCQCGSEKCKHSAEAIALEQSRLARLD
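Step 1: enzyme (final 20 nM) with compound, 15 min RT. Step 2: substrate peptide 500 nM and SAM 20 uM, 2 h RT. Step 3: anti-H3K9me1 antibody and AlphaScreen beads, 10 min, then plate read.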
Numbers without * were called inactive; ? = inconclusive; . = not tested or not shown; [ ] = dose if it differs, or a comment. Shown are actives, neighbours in structure and some others; about 10% of the full set was active somewhere. Unless noted, calls come from the whole dose curve; as a rule, active = well fitted inhibition curve with a large enough effect; inconclusive = small, poorly fitted or top-dose-only effect; inactive = no such curve, though single readings can be large or run the other way.

SMILES | CtBP-E1A blk | JMJD2A Tudor | HP1b chromo inh | BAZ2B inh | Six1-Eya2 inh | G9a block
CCOC(=O)c1c(-c2ccccc2)csc1NC(=O)C(C)NCCCN1CCOCC1 (stereo not drawn) | -16 | 50µM* | ? | 40µM* | -8 | 11µM*
COc1ccc2[nH]c(C)c(CCN(Cc3cccs3)C(=S)Nc3cccc(F)c3)c2c1 | 1 | ? | -19% | ? | -18 | ?
COc1ccc(S(=O)(=O)Nc2nc3c(s2)C(=O)CC(C)(C)C3)cc1 | -22 | -6% | 15% | 22% | -4 | -30%[59 µM]
CCc1ccccc1NC(=O)C1CCN(S(=O)(=O)c2ccc3[nH]c(=O)ccc3c2)CC1 | . | -7% | 32%[57 µM] | 2% | . | 2%[59 µM]
CC1CCCCN1C(=O)COC(=O)c1cc([N+](=O)[O-])ccc1N (stereo not drawn) | -15 | -8% | 4% | -26% | 4 | 40µM*
CC(C)(C)c1ccc(C(=O)N2CCC2(C)C(=O)Nc2cccc(C#N)c2)cc1 (stereo not drawn) | 5 | . | . | . | -1 | .
Cc1cccc(N=Nc2c(O)[nH]c3ccc(Br)cc23)c1 | -2 | -28% | 23% | -22% | 3 | 45µM*
COc1ccccc1OCCCSc1nc(-c2ccc(C(C)(C)C)cc2)nc2cc(=O)[nH]n12 | . | 50µM* | 2.2µM* | ? | . | -2%[59 µM]
CCSC1=N/C(=C\c2ccc(C(=O)O)cc2)C(=O)S1 | 7 | -36% | 1% | ? | 9 | ?
C=CCN=C(NC#N)SC | . | -7% | 27% | 17% | 9 | 49%
CCOC(=O)c1ccc2nc(C)c3c(c2c1)OC(C)C3 (stereo not drawn) | -1 | -3% | 31% | 7% | -5 | -47%[59 µM]
O=C1CC(N2CCN(C3CC(=O)N(CCc4ccccc4)C3=O)CC2)C(=O)N1CCc1ccccc1 (stereo not drawn) | 8 | -18% | 25% | -2% | -4 | -21%
COCCOC(=O)c1[nH]c2c(c1C)C(=O)CC(c1ccco1)C2 (stereo not drawn) | -2 | 45µM* | 50µM* | 50µM* | -17 | 50µM*
C/C(=N\NC(=O)c1ccncc1)c1cccnc1 | 2 | -2% | 21% | ? | 0 | ?
COc1ccc(CN(Cc2ccccc2)C(=O)c2ccccc2O)cc1 | . | 68% | . | . | . | .
N#CN1CCC(NS(=O)(=O)c2cccc(C(F)(F)F)c2)CC1 | . | -8% | . | . | . | .
CC1(C)Cc2cccc(Oc3cc(NN4CCCCC4)c([N+](=O)[O-])cc3[N+](=O)[O-])c2O1 | ? | ? | -11% | ? | ? | 35µM*
CCS(=O)(=O)n1nc(C(=O)N2CCOCC2)nc1N | -3 | 89µM* | 25% | ? | 0 | ?
CCCN1CCN(c2ncnc3sc(C(=O)Nc4ccc(N(CC)CC)cc4C)c(C)c23)CC1 | . | 50µM* | ? | 28µM* | . | 14µM*
Cc1ccc2c(c1)N(C)/C(=C/c1cccc[n+]1C)S2 | -12 | ? | -25% | ? | -14 | 6.3µM*
COc1cc(/C=C/c2cccc[n+]2C)ccc1OCC(=O)Nc1cccc(Cl)c1 | -1 | -6% | -10% | ? | 3 | 50µM*
CN(C)C(=O)c1ccc(-c2cc(Nc3ccccc3)ncn2)cc1 | . | . | . | . | . | -3%[0.501 µM]
Cc1cc(C)c2c(CC(=O)Nc3ccc(S(=O)(=O)Nc4ncccn4)cc3)coc2c1 | . | -19% | 15% | -11% | . | ?
Cc1ccc(N2C(=O)Cc3ccccc3C2=O)cc1 | -2 | -28% | -7% | -22% | 9 | -14%
CSc1nc(N)c2ncn([C@@H]3O[C@H](COP(=O)(O)OP(=O)(O)O)C(O)[C@H]3O)c2n1 (stereo partly drawn) | . | . | . | . | . | 9.5µM*
N#C/C(=C/C1=C(N2CCOCC2)C(=C/c2ccc(Cl)cc2Cl)/CC1)C(=O)Nc1ccccc1F | 0 | ? | ? | . | -2 | .
